{"source": "PubChem BioAssay (Tox21)", "key": {"[1]": {"assay": "cAMP Responsive Elements (CRE) small molecule antagonists, cell-based qHTS assay: qHTS cell viability counter screen (AID 2060913); further: nearly all actives have a fitted effect of over 40% in size", "outline": "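Cytotoxicity counter screen multiplexed with the CRE-bla antagonist read: HEK293T cells in DMEM with dialyzed FBS and 25 mM HEPES were treated 3 hrs under 0.25 uM final NKH477, then viability measured by CellTiter-Glo luminescence.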"}, "[2]": {"assay": "cAMP Responsive Elements (CRE) small molecule agonists, cell-based qHTS assay: qHTS cell viability counter screen (AID 2060914); further: nearly all actives have a fitted effect of over 50% in size", "outline": "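Cytotoxicity was measured as ATP luminescence (CellTiter-Glo, 30 min at room temperature) in the same wells as the CRE-bla FRET read-out. HEK293T CRE-bla cells had 3 h compound exposure at 37C/5% CO2.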"}}, "note": "Inconclusive results are not listed. A call without a number means that no potency is given here. Active and inactive are the calls of the source. The call rests on the fitted dose curve; in most records, active means well fitted cell-killing curve with a large enough effect in the repeat runs; inconclusive means weak or mixed curves, or effect the other way; inactive means flat fitted curve, though single readings scatter."}
{"smiles": "CC(C)(C)c1cc(O)c(C(C)(C)C)cc1O", "values": [{"measurement": "Potency", "setting": "[1]", "value": "inactive"}, {"measurement": "Potency", "setting": "[2]", "value": "inactive"}]}
{"smiles": "O=C(OCc1ccccc1)c1ccccc1", "values": [{"measurement": "Potency", "setting": "[1]", "value": "inactive"}, {"measurement": "Potency", "setting": "[2]", "value": "inactive"}]}
{"smiles": "NCCC(O)(P(=O)(O)O)P(=O)(O)O", "values": [{"measurement": "Potency", "setting": "[1]", "value": "inactive"}, {"measurement": "Potency", "setting": "[2]", "value": "inactive"}]}
{"smiles": "C[C@@H]1CCC[C@H](C)N1", "values": [{"measurement": "Potency", "setting": "[1]", "value": "inactive"}, {"measurement": "Potency", "setting": "[2]", "value": "inactive"}]}
{"smiles": "CN(C)CCOC(C)(c1ccccc1)c1ccccn1", "note": "(configuration not stated)", "values": [{"measurement": "Potency", "setting": "[1]", "value": "inactive"}, {"measurement": "Potency", "setting": "[2]", "value": "inactive"}]}
{"smiles": "COC(=O)c1ccc(C(=O)O)cc1", "values": [{"measurement": "Potency", "setting": "[1]", "value": "inactive"}, {"measurement": "Potency", "setting": "[2]", "value": "inactive"}]}
{"smiles": "C[Si]1(C)O[Si](C)(C)O[Si](C)(C)O[Si](C)(C)O[Si](C)(C)O1", "values": [{"measurement": "Potency", "setting": "[1]", "value": "inactive"}, {"measurement": "Potency", "setting": "[2]", "value": "inactive"}]}
{"smiles": "Cc1cccc(NC(=S)N(C)C)c1", "values": [{"measurement": "Potency", "setting": "[1]", "value": "inactive"}, {"measurement": "Potency", "setting": "[2]", "value": "inactive"}]}
{"smiles": "O=C(O)CCc1nc(-c2ccccc2)c(-c2ccccc2)o1", "values": [{"measurement": "Potency", "setting": "[1]", "value": "inactive"}, {"measurement": "Potency", "setting": "[2]", "value": "inactive"}]}
{"smiles": "COC(=O)/C=C\\C(=O)O", "values": [{"measurement": "Potency", "setting": "[1]", "value": "inactive"}, {"measurement": "Potency", "setting": "[2]", "value": "inactive"}]}
{"smiles": "CCCCCc1ccc(N)cc1", "values": [{"measurement": "Potency", "setting": "[1]", "value": "inactive"}, {"measurement": "Potency", "setting": "[2]", "value": "inactive"}]}
{"smiles": "CC(CCO)CC(C)(C)C", "note": "(configuration not stated)", "values": [{"measurement": "Potency", "setting": "[1]", "value": "inactive"}, {"measurement": "Potency", "setting": "[2]", "value": "inactive"}]}
{"smiles": "CCC1(C)NC(=O)NC1=O", "note": "(configuration not stated)", "values": [{"measurement": "Potency", "setting": "[1]", "value": "inactive"}, {"measurement": "Potency", "setting": "[2]", "value": "inactive"}]}
{"smiles": "COCCC(=O)OC", "values": [{"measurement": "Potency", "setting": "[1]", "value": "inactive"}, {"measurement": "Potency", "setting": "[2]", "value": "inactive"}]}
{"smiles": "CC(C)(C)c1cc(C=O)cc(C(C)(C)C)c1O", "values": [{"measurement": "Potency", "setting": "[1]", "value": "inactive"}, {"measurement": "Potency", "setting": "[2]", "value": "inactive"}]}
{"smiles": "CN(C)CCOC1=Cc2ccccc2Sc2ccc(Cl)cc21", "values": [{"measurement": "Potency", "setting": "[1]", "value": "inactive"}, {"measurement": "Potency", "setting": "[2]", "value": "inactive"}]}
{"smiles": "O=C(O)CCCCCCCC(=O)O", "values": [{"measurement": "Potency", "setting": "[1]", "value": "inactive"}, {"measurement": "Potency", "setting": "[2]", "value": "inactive"}]}
{"smiles": "Cc1nc2ccccc2s1", "values": [{"measurement": "Potency", "setting": "[1]", "value": "inactive"}, {"measurement": "Potency", "setting": "[2]", "value": "inactive"}]}
{"smiles": "C[C@@H](c1ncncc1F)C(O)(Cn1cncn1)c1ccc(F)cc1F", "note": "(some centres not stated)", "values": [{"measurement": "Potency", "setting": "[1]", "value": "inactive"}, {"measurement": "Potency", "setting": "[2]", "value": "inactive"}]}
{"smiles": "O=C(C(Cl)Cl)N1CCOC12CCCCC2", "values": [{"measurement": "Potency", "setting": "[1]", "value": "inactive"}, {"measurement": "Potency", "setting": "[2]", "value": "inactive"}]}
{"smiles": "CCCCCCCC/C=C\\CCCCCCCC(=O)NCc1ccc(O)c(OC)c1", "values": [{"measurement": "Potency", "setting": "[1]", "value": "inactive"}, {"measurement": "Potency", "setting": "[2]", "value": "inactive"}]}
{"smiles": "CN1CC(=O)NC1=N", "values": [{"measurement": "Potency", "setting": "[1]", "value": "inactive"}, {"measurement": "Potency", "setting": "[2]", "value": "inactive"}]}
{"smiles": "CN(C)c1cccc(O)c1", "values": [{"measurement": "Potency", "setting": "[1]", "value": "inactive"}, {"measurement": "Potency", "setting": "[2]", "value": "inactive"}]}
{"smiles": "Cc1cc(C(C)(C)C)c(O)c(C)c1Cn1c(=O)n(Cc2c(C)cc(C(C)(C)C)c(O)c2C)c(=O)n(Cc2c(C)cc(C(C)(C)C)c(O)c2C)c1=O", "values": [{"measurement": "Potency", "setting": "[1]", "value": "inactive"}, {"measurement": "Potency", "setting": "[2]", "value": "inactive"}]}
{"smiles": "CC/C(C)=N/O", "values": [{"measurement": "Potency", "setting": "[1]", "value": "inactive"}, {"measurement": "Potency", "setting": "[2]", "value": "inactive"}]}
{"smiles": "CN1CCC(=C2c3ccccc3CCc3sccc32)CC1", "values": [{"measurement": "Potency", "setting": "[1]", "value": "inactive"}, {"measurement": "Potency", "setting": "[2]", "value": "inactive"}]}
{"smiles": "CC(C(=O)O)c1ccc2c(c1)[nH]c1ccc(Cl)cc12", "note": "(configuration not stated)", "values": [{"measurement": "Potency", "setting": "[1]", "value": "inactive"}, {"measurement": "Potency", "setting": "[2]", "value": "inactive"}]}
{"smiles": "CCCCCCCCCCC(CO)CCCCCCCC", "note": "(configuration not stated)", "values": [{"measurement": "Potency", "setting": "[1]", "value": "inactive"}, {"measurement": "Potency", "setting": "[2]", "value": "inactive"}]}
{"smiles": "COc1ccc(C(=O)Nc2nc3ccccc3c(NCc3ccccc3)c2C#N)cc1", "values": [{"measurement": "Potency", "setting": "[1]", "value": "inactive"}, {"measurement": "Potency", "setting": "[2]", "value": "inactive"}]}
{"smiles": "CCCC(=O)C(=O)O", "values": [{"measurement": "Potency", "setting": "[1]", "value": "inactive"}, {"measurement": "Potency", "setting": "[2]", "value": "inactive"}]}
{"smiles": "CNCC[C@H](Oc1cccc2ccccc12)c1cccs1", "values": [{"measurement": "Potency", "setting": "[1]", "value": "inactive"}, {"measurement": "Potency", "setting": "[2]", "value": "inactive"}]}
